High-throughput results: PubChem, National Center for Advancing Translational Sciences (NCATS)
Only some compounds are listed: those with a hit (about 4.2% of all), similar ones and a draw of the others.
Sfp PPTase inh: blocks B. subtilis Sfp PPTase activity. Q9F4F7. Biochemical Sfp PPTase activity, qHTS. Potency, µM, for the others: largest response in the series, negative = inhibition, most hits filed as inhibitors. 3.5% of 310,000 active. AID 1490;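 also: the enzyme is Sfp with the accession as filed and its product quenches rhodamine fluorescence; potency is read from the fitted curve at half-maximal effect; 0% = enzyme reaction without inhibitor and -100% = no enzyme wells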
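Step 1, compound plus 15 nM Sfp-PPTase, 15 min, room temperature. Step 2, add rhodamine-CoA (5 uM) and BHQ-2-YbbR (12.5 uM). Step 3, read 525/598 nm fluorescence at 0 and 30 min.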
PLK1 PBD inh: inhibitors of human PLK1 polo-box domain binding | P53350 | Plk1 PBD binding of FITC phosphopeptide, fluorescence polarization | Potency, µM, inactives show max response, negative = inhibition, usual class: inhibitors | 2.8% of 360,000 active | AID 720504; also: potency is read from the fitted curve at half-maximal effect; series mostly up to about 57 µM; % is scaled to controls: 0 for no effect and ±100 for the full control effect; nearly all actives have a fitted effect of over 65% in size
Target sequence (P53350 whole entry, looked up, the tested form may be a part): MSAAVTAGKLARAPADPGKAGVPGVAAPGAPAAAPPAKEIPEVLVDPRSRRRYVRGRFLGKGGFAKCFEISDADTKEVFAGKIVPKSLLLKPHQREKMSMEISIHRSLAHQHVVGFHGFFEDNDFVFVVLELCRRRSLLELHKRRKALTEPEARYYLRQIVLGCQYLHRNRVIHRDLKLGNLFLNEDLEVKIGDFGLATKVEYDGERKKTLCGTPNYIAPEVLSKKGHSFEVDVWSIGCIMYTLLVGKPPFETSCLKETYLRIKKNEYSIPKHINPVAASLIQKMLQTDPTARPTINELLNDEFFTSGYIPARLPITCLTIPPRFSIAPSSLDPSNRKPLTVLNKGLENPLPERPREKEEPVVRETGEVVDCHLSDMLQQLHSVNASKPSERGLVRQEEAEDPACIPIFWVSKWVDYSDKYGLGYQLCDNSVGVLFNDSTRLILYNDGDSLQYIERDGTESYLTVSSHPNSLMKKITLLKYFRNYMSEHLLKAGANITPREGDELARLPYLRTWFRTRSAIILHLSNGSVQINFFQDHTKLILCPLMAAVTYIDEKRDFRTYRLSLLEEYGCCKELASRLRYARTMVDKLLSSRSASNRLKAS
VDR inhibitor: blocks the human vitamin D receptor; Potency, µM, without a hit: max response, negative = inhibition, most hits filed as inhibitors; VDR-SRC2-3 peptide fluorescence polarization, 2 h; 0.93% of 400,000 active; also: potency is read from the fitted curve at half-maximal effect; % is scaled to controls: 0 for no effect and ±100 for the full control effect
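The screen uses fluorescence polarization to detect compounds that interfere with recruitment of the SRC2-3 coactivator peptide to VDR; plates are read after 2 h at room temperature.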
12-LOX inh: ALOX12 (human) lipoxygenase inhibition. purified 12hLO, xylenol orange hydroperoxide absorbance. P18054. 1.1% of 580,000 active. AID 1671190. Potency, µM (titrated, usually from 108 µM), inactives show at the top dose activity change, negative = inhibition, usual class: inhibitors; also: potency is read from the fitted curve at half-maximal effect; % is scaled to controls: 0 for no effect and ±100 for the full control effect
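Purified human 12hLO at 150 nM in 25 mM Hepes, 0.01% Triton X-100, pH 7.0, preincubated 15 min at room temperature with compound. Reaction started with 40 uM arachidonic acid, 30 min at room temperature. Hydroperoxide measured by Fe-xylenol orange, 573/405 nm absorbance ratio.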
USP1-UAF1 confirm: blocks human USP1/UAF1 cleavage of Ub-Rhodamine; shares compounds with VDR inhibitor; Ub-Rhodamine cleavage, fluorescence kinetic read; Potency, µM (doses to about 56.8 µM), for inactives: at the top dose activity change, negative = inhibition, hits mostly inhibitors; 50% of 50 active; AID 540327
VDR confirm: confirmation of human vitamin D receptor inhibitors; shares compounds with VDR inhibitor; VDR-coactivator inhibition assay, qHTS confirmation; Potency, µM, actives largely listed as inhibitors; 89% of 840 active; AID 602199; also: potency is read from the fitted curve at half-maximal effect
VDR FP: confirmation of human VDR-coactivator binding inhibitors, fluorescein label; shares compounds with VDR inhibitor; VDR-coactivator binding, fluorescein fluorescence polarization; Potency, µM (doses to about 57.1 µM), without a hit: top-dose activity change, negative = inhibition, actives largely listed as inhibitors; 48% of 840 active; AID 602200; also: potency is read from the fitted curve at half-maximal effect
VDR bla: inhibits human VDR in beta-lactamase reporter cells; shares compounds with VDR inhibitor; VDR beta-lactamase reporter cells, FRET ratio; cells co-treated with VDR agonist LG190178; Potency, µM (highest dose often 46.1 µM), inactives show at the highest dose activity change, negative = inhibition, actives largely listed as inhibitors; 23% of 840 active; AID 602202; also: potency is read from the fitted curve at half-maximal effect; % is scaled to controls: 0 for no effect and ±100 for the full control effect
VDR viability: cytotoxic in counter-screen for VDR inhibitors; shares compounds with VDR inhibitor; cytotoxicity counter-screen, cell viability, qHTS; Potency, µM (series often up to 48.3 µM), without a hit: at the top dose activity change, negative = cytotoxicity, most hits filed as cytotoxic; 18% of 840 active;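 also: potency is read from the fitted curve at half-maximal effect; plate controls were DMSO for no effect and high-concentration cycloheximide for full effect; nearly all actives have a fitted effect of over 75% in size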
Active calls of the source: *; ? = inconclusive; · = no result shown. Calls follow the shape of the dose curve; as a rule, active = well fitted curve in the direction sought with a large enough effect; inconclusive = small, poorly fitted or top-dose-only effect, or another doubt; inactive = no such curve, though single readings can be large; an effect the other way counts as inactive or inconclusive.

SMILES	Sfp PPTase inh	PLK1 PBD inh	VDR inhibitor	12-LOX inh	VDR confirm	VDR FP	VDR bla	VDR viability	others
CC(=O)N(C(C)=O)N1C(=O)C2C3c4ccccc4C(c4ccccc43)C2C1=O (stereo not given)	1%	?	35µM*	-2%	30*	?	33%	1%
CS(=O)(=O)N1N=C(c2ccco2)CC1c1ccccc1Cl (stereo not given)	5%	-6%	8%	3%	·	·	·	·
Cc1ccc(Oc2c(C(N)=O)cc([N+](=O)[O-])cc2[N+](=O)[O-])cc1	?	21µM*	28µM*	-24%	11*	13µM*	?	5.6µM*
Cn1ccnc1CN1CCN(Cc2ccc3cccc(Cl)c3n2)CC1	·	·	·	6%	·	·	·	·
Cc1ccc(C(C)(C)C)c(OCCOCCN2CCCC2)c1	-5%	4%	-7%	-25%	·	·	·	·
O=C(Oc1csc(=S)n1C(=O)c1ccccc1)c1ccccc1	40µM*	3µM*	?	·	?	8.9µM*	-5%	14%
O=C(/C=C/c1cc(Br)ccc1O)c1ccco1	?	27µM*	25µM*	?	27*	?	?	?
Cc1ccc2c(c1)C(=O)C(=O)N2Cc1ccc(Br)cc1	·	?	22µM*	?	8.4*	?	-21%	?
COc1ccccc1C1=NNC(=Nc2cccc(S(=O)(=O)N(C)C)c2)SC1	-93%	-19%	?	?	?	?	2%	?
O=C(O)CN1C(=O)/C(=C\c2cc(Br)ccc2OCc2ccc(F)cc2)SC1=S	-4%	21µM*	71µM*	2.5µM*	?	32µM*	24%	11%
O=C(NNC(=S)NCc1ccc(Cl)cc1)c1cccnc1	7%	-2%	3%	-19%	·	·	·	·
Cc1ccccc1N(CC(=O)NCc1ccc2c(c1)OCO2)C(=O)C1CSC(=O)C1 (stereo not given)	12%	0%	2%	-5%	·	·	·	·
CC1=C(C(=O)OC(C)C)C(c2ccccc2C(F)(F)F)CC(=O)N1 (stereo not given)	·	·	·	40%	·	·	·	·
CC(C)(C)c1cc(=O)n2c(C#N)c(C#N)nc2[nH]1	20%	-14%	-1%	0%	·	·	·	·
CN(C)[C@@H]1CN(C(=O)C2(c3ccccc3)CC2)C[C@H]1CO	·	·	·	16%	·	·	·	·
COc1ccc2oc(C)c(C(=O)c3ccccc3)c2c1	·	-2%	17%	155%	·	·	·	·
C=CCn1c(SCc2nc3c(c(=O)[nH]c(=O)n3CCCC)n2CCC)nnc1-c1ccccc1	5%	-1%	-10%	-7%	·	·	·	·
O=c1[nH]c(/C=C\c2cccc(Cl)c2)nc(O)c1[N+](=O)[O-]	-9%	0%	28µM*	?	13*	?	20%	16%
CCc1ccc(/C=C(/C#N)c2nc3ccccc3s2)cc1	·	·	·	-14%	·	·	·	·
O=C(CCN1CCN(c2ccc([N+](=O)[O-])cc2)CC1)c1ccc(Cl)cc1	?	?	25µM*	0%	27*	13µM*	12%	?
O=C1C(C2=C(O)c3ccccc3C2=O)=Nc2ccccc21	56µM*	?	13µM*	?	0.75*	?	-26%	?
